Source: PubChem (Sanford-Burnham Center for Chemical Genomics)
CYP2C19 act = increases human CYP2C19 enzyme activity. P33261. recombinant CYP2C19, luciferin-H EGE luminescence; stronger effect = higher value; 0 = fully inhibited enzyme, 1 = untreated enzyme. activation factor at 5 µM. 96,000 tested, under 10 active. AID 1025;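 active = activation factor of at least 2 at 5 µM in the primary screen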
CYP2C19 inhib = human CYP2C19 inhibition. CYP2C19 Supersomes, luciferin-H EGE luminescence, 30 min. AID 778. hit rate 21% among 96,000. inhibition, % at 5 µM. P33261;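 active = CYP2C19 inhibition above a set limit at 5 µM in the primary screen, cut at about 50% in these data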
PLAP act = activators of human placental alkaline phosphatase; P05187; purified PLAP enzyme, luminescent substrate read-out; stronger effect = higher value; activation fold at 20 µM; hit rate 1.2% among 96,000; AID 696; in the data active = activation fold above about 2
CYP2C9 act = activators of human CYP2C9 | hit rate 1.4% among 96,000 | AID 1024 | recombinant CYP2C9, luciferin-H conversion, luminescence; stronger effect = higher value; factor 1 = untreated enzyme, 0 = blocked | P11712 | activation factor at 5 µM;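 active = activation factor of 2 or more for CYP2C9 at a 5 µM dose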
Target sequence (P11712 whole entry, looked up): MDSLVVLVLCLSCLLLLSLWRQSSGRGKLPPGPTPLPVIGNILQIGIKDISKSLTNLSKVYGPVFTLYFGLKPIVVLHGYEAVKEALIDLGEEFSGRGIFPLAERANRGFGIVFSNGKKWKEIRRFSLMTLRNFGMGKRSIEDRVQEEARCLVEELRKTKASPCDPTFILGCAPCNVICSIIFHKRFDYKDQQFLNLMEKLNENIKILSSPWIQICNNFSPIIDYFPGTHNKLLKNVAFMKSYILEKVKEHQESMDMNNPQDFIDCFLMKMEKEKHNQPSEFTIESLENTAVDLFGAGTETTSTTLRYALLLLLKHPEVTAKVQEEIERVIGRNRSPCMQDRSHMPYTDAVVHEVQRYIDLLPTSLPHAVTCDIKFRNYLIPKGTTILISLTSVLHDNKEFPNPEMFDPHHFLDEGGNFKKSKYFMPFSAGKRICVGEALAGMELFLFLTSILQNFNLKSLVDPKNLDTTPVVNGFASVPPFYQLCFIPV
CYP2C9 inhib = human CYP2C9 inhibition. P11712. CYP2C9 Supersomes, luciferin-H conversion, luminescence. inhibition, % at 5 µM. hit rate 20% among 96,000;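 active = blocking of liver enzyme CYP2C9 beyond about 50% at 5 µM, limit read from the data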
Hits are given with their value; – = inactive. Hits are enriched below; roughly 31% of the tested compounds scored in any of these assays.

SMILES | CYP2C19 act | CYP2C19 inhib | PLAP act | CYP2C9 act | CYP2C9 inhib
COc1ccccc1CNCc1cc(OC)c(OC)cc1OC | – | – | – | – | –
NC1=C(c2ccc(F)cc2)C(=O)CS1 | – | – | – | – | –
CC1(C)CC(=O)C(C=NCCN2CCN(C(=S)Nc3ccc(F)cc3)CC2)=C(O)C1 | – | 75 | – | – | –
CCCn1c(SCC(=O)N2CCCc3ccccc32)nc2c1c(=O)n(C)c(=O)n2C | – | – | – | – | 79
C=CCn1c(=O)c(C(=O)NCCc2ccccc2)c(O)c2ccccc21 | – | – | – | – | –
CCOc1ccc(NC(=O)CN2CCN(CC(=O)Nc3ccc(Cl)c(C(F)(F)F)c3)CC2)cc1 | – | – | – | – | –
COc1ccc(N(CC(=O)NCc2cccc(OC)c2)S(=O)(=O)c2c(C)noc2C)cc1 | – | 92 | – | – | 64
COc1ccccc1NS(=O)(=O)c1cccc(C(=O)OCC(=O)Nc2cc(C)on2)c1 | – | – | – | – | –
Cc1ccc2oc(=O)c3cc(C(=O)NCc4ccco4)sc3c2c1 | – | – | – | 2.1 | –
CCOc1cccc(N2C(=O)CC(n3cnc4ccccc43)C2=O)c1 (stereo not drawn) | – | – | – | – | –
CCOc1ccccc1NC(=O)c1ccccc1N(C)S(C)(=O)=O | – | – | – | – | –
O=C1CC(N2CCN(C/C=C/c3ccccc3)CC2)C(=O)N1Cc1cccs1 (stereo not drawn) | – | 55 | – | – | –
COc1cc(C2C(C#N)=C(N)N(Nc3ccccc3)C3=C2C(=O)CC(C)(C)C3)ccc1OCc1cccc(F)c1 (stereo not drawn) | – | 67.6 | – | – | 95.9
CCN1CCN(C(CNC(=O)c2ccc3c(c2)OCO3)c2cccnc2)CC1 (stereo not drawn) | – | – | – | – | –
COC(=O)c1ccc(NC(=O)CN(C2CCCCC2)S(C)(=O)=O)cc1 | – | – | 2 | – | –
Cc1nc(SCC(=O)NC(=O)NCc2ccccc2)nc(C)c1C | – | 59 | – | – | –
Cc1ccc(-c2cc(C(F)(F)F)n3ncc(C(=O)N4CCN(C)CC4)c3n2)cc1 | – | – | – | – | –
CCCCC(=O)Nc1ccc(F)c(Cl)c1 | – | – | – | – | –
O=C(O)c1coc2ccccc12 | – | – | – | – | –
CCOC(=O)c1cc2c(N)c(C(=O)c3cc(C#N)c(SC)nc3C)sc2nc1C | – | – | – | – | –
O=C(NCC(c1ccc(F)cc1)N1CCOCC1)c1ccc(Br)o1 (stereo not drawn) | – | 61 | – | – | –
COc1ccc(S(=O)(=O)NCCc2csc(-c3cccnc3)n2)cc1 | – | 93 | – | – | 60
CCOC(=O)N1CCN(CC(O)c2ccc3cc[nH]c3c2)CC1 (stereo not drawn) | – | 96 | – | – | –
Cc1c(NC(=O)CSc2nc3ccccc3[nH]2)c(=O)n(-c2ccccc2)n1C | – | – | 2.2 | – | –
c1ccc(-c2nnc(CSc3nnc(-c4ccncc4)n3Cc3ccco3)o2)cc1 | – | 67 | – | – | 71
SMILES | CYP2C19 act | CYP2C19 inhib | PLAP act | CYP2C9 act | CYP2C9 inhib
C/C(=N/NS(=O)(=O)c1ccc(Cl)cc1)c1cccc(O)c1 | – | – | – | – | –
COc1cc(C(=O)COC(=O)CNC(=O)C2CCCCC2)cc(OC)c1OC | – | – | – | – | –
Cc1ccc(C(=O)Cn2nnc3ccccc32)cc1 | – | – | – | – | –
O=C(c1cnsn1)N1CCN(c2ccccn2)CC1 | – | – | – | – | –
Cc1nn(C(C)(C)C)c(OC(=O)c2ccc3c(c2)OCO3)c1S(=O)(=O)c1ccccc1 | – | 61.9 | – | – | 82.9
COc1cc2c(cc1NC(=O)c1ccco1)CCCC2 | – | – | – | – | –
CN(CC(=O)Nc1ccccc1Br)Cc1nc2ccccc2c(=O)[nH]1 | – | 82.7 | 2.4 | – | 80.9
CCC1=NN(C(=O)C(=O)Nc2ccccc2OC)C(O)(C(F)(F)F)C1 (stereo not drawn) | – | – | – | – | 62
Cc1cccc2cc(CN(Cc3ccco3)C(c3nnnn3CCc3ccccc3)C(C)C)c(=O)[nH]c12 (stereo not drawn) | – | 78 | – | – | 83
O=C(CN1CCN(c2ccccn2)CC1)Nc1ccc2ccccc2c1 | – | – | – | – | 55
COc1ccc(C2C(C(=O)Nc3cccc(C)n3)c3ccccc3C(=O)N2C)cc1 (stereo not drawn) | – | – | – | – | –
Cc1ccc(NC(=O)Cn2nc(C)c3ccccc3c2=O)cc1 | – | – | – | – | –
O=C(O)c1ccccc1NS(=O)(=O)c1cccc(C(F)(F)F)c1 | – | 60 | – | – | 51
CCn1c(SCC(=O)N2CCCC2)nc2c1c(=O)n(C)c(=O)n2C | – | – | – | – | –
Cc1[nH]nc2ncc(C(=O)c3cc(Cl)cc(Cl)c3O)cc12 | – | – | – | – | –
C=CCC(C#Cc1ccc(C)cc1)N(CC)CC (stereo not drawn) | – | – | – | – | –
O=C(NCc1ccco1)c1cc(S(=O)(=O)N2CCOCC2)ccc1Cl | – | – | – | – | –
O=C(O)Cn1nnnc1-c1ccc(F)cc1 | – | – | – | – | –
CCSc1nnc(NC(=O)c2c(-c3ccccc3Cl)noc2C)s1 | – | 100 | – | – | 95
CCOC(=O)Cc1nnc(NC(=O)CC)s1 | – | – | – | – | –
COc1ccc(NC(=O)CC2Oc3ccccc3NC2=O)cc1 (stereo not drawn) | – | – | – | – | –
CCOC(=O)CSc1nc(N)c(C(=O)Nc2ccc(N(C)C)cc2)s1 | – | 65 | – | – | –
O=S(=O)(NC1CCCC1)c1ccc(S(=O)(=O)N(Cc2cccs2)CC2CCCO2)cc1 (stereo not drawn) | – | 96.6 | – | – | 97.3
CCOc1ccc(C(=O)Nc2c3c(nn2-c2cccc(C)c2C)CS(=O)C3)cc1 (stereo not drawn) | – | – | – | – | –
COc1cc(-c2noc(-c3ccccc3C(=O)NCc3ccco3)n2)cc(OC)c1OC | – | – | – | – | 50
SMILES | CYP2C19 act | CYP2C19 inhib | PLAP act | CYP2C9 act | CYP2C9 inhib
O=C(Nc1cccc([N+](=O)[O-])c1)C12CC3CC(C1)CC(n1cnc([N+](=O)[O-])n1)(C3)C2 | – | – | – | – | –
CCC(CC)C(=O)NCCc1ccc(OC)c(OC)c1 | – | – | – | – | –
FC(F)(F)c1cccc(OCCOCCn2cncn2)c1 | – | 85.9 | – | – | –
O=C(NCCCN1CCN(Cc2ccccc2)CC1)c1nnc(Cc2c(F)cccc2Cl)o1 | – | – | – | – | 56
CSc1nc2sc(-c3ccccc3)cc2c(=O)n1N | – | 69 | – | – | 78
COc1ccc(CN(C(=O)c2ccco2)c2ccc(C)cc2)cc1OC | – | 65.4 | – | – | 63.3
Cn1c(C(=O)O)c(CC(=O)Nc2ccccc2F)c2ccccc21 | – | 59 | – | – | 93
CCc1ccc(S(=O)(=O)NCCc2cn3ccccc3n2)s1 | – | – | – | – | –
CCOC(=O)c1ccc(NS(=O)(=O)c2ccc(SC)cc2)cc1 | – | – | – | – | –
CCOc1ccccc1NC(=O)CN(c1ccc(OC)cc1)S(=O)(=O)c1c(C)noc1C | – | 89 | – | – | 90
